The target in experiment [1] is Sphingosine kinase 1 (Homo sapiens) (UniProt Q9NYA1). Conditions: at 1 µM.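 Note: mean SPHK1 inhibition value reported from the GSK PKIS kinase panel screen.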
The target in experiment [2] is T1, Sphingosine kinase 2 (Homo sapiens) (UniProt Q9NRA0).
T1 sequence (whole entry): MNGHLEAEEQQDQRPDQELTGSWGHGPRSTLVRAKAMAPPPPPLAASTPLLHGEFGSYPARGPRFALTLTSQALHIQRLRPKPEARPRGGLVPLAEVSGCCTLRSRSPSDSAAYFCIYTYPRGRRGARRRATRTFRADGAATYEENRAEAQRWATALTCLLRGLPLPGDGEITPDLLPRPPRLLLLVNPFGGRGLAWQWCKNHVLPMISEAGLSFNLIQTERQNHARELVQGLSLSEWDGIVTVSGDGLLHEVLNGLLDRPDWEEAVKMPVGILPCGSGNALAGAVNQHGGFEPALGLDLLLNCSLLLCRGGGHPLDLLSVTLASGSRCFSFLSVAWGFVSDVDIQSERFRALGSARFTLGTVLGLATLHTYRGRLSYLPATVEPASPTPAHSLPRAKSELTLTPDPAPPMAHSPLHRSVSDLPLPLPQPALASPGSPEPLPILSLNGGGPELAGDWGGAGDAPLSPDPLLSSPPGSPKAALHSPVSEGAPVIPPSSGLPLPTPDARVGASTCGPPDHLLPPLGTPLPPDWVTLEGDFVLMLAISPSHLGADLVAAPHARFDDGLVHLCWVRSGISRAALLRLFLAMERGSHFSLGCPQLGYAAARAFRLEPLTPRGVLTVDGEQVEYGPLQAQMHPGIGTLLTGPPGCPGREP
Particulars: at 0.1 µM.

Experiment [3] deals with T1, Sphingosine kinase 2 (Homo sapiens). Particulars: at 1 µM.
Experiment [4] deals with Casein kinase II subunit alpha (Homo sapiens) (UniProt P68400). Conditions: at 0.1 µM.
Chain of Casein kinase II subunit alpha (Homo sapiens) (P68400 whole entry, looked up): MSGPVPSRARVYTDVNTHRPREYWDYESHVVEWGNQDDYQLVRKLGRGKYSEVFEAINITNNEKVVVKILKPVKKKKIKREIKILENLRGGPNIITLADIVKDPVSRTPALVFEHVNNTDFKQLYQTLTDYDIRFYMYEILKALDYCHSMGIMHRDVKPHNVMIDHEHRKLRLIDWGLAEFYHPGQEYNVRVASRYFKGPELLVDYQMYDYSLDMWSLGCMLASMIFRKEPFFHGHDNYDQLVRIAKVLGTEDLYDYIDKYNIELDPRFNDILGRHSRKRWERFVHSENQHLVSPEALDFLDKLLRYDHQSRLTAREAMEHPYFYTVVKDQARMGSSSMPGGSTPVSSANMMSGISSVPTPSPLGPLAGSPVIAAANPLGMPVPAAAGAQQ
For experiment [5] the target is unchanged. Particulars: at 1 µM.
In experiment [6] the target is T2, Inhibitor of nuclear factor kappa-B kinase subunit alpha (Homo sapiens) (UniProt O15111).
T2 sequence (whole entry): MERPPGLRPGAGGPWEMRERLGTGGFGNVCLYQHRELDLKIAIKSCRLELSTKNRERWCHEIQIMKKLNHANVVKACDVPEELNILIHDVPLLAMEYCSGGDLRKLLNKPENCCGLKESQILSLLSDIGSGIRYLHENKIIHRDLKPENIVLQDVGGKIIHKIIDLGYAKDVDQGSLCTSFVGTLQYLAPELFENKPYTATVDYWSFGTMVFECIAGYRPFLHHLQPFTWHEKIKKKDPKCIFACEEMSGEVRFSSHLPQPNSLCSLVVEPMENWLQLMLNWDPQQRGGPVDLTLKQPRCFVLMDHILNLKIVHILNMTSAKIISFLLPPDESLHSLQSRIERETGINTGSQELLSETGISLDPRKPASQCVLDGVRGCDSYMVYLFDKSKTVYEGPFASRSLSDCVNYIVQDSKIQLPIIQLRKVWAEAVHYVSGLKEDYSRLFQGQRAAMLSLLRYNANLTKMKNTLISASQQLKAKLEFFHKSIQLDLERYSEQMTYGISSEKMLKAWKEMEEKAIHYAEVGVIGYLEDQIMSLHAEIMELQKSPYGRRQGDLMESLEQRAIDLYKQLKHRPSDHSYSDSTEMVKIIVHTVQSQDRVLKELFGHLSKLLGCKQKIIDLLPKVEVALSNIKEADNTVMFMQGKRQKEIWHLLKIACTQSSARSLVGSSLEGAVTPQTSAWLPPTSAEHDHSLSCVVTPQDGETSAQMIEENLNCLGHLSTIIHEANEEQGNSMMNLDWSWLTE
Particulars: at 0.1 µM.

For experiment [7], the target named is T2, Inhibitor of nuclear factor kappa-B kinase subunit alpha (Homo sapiens). Particulars: at 1 µM.
Experiment [8] has as its target T3, Inhibitor of nuclear factor kappa-B kinase subunit beta (Homo sapiens) (UniProt O14920).
T3 sequence (whole entry): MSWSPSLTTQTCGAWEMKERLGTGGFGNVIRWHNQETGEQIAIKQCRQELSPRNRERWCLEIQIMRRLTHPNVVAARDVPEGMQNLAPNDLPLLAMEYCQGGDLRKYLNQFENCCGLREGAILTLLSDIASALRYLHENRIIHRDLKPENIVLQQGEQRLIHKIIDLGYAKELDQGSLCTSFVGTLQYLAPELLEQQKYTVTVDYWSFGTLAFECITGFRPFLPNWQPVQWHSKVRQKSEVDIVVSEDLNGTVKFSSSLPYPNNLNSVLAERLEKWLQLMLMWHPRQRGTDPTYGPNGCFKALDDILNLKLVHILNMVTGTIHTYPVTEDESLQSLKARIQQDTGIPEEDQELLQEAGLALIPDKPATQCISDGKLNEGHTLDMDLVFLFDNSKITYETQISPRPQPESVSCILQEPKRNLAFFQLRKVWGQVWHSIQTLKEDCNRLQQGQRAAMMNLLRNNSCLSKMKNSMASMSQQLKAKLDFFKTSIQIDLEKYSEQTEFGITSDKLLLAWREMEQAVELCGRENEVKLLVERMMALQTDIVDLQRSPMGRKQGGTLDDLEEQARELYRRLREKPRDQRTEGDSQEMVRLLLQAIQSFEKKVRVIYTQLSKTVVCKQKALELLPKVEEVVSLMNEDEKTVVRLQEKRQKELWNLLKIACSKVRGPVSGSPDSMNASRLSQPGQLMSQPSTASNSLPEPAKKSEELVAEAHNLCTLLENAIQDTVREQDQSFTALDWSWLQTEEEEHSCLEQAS
Particulars: at 0.1 µM.

Experiment [9] addresses T3, Inhibitor of nuclear factor kappa-B kinase subunit beta (Homo sapiens). Particulars: at 1 µM.
In experiment [10] the target is T4, Inhibitor of nuclear factor kappa-B kinase subunit epsilon (Homo sapiens) (UniProt Q14164).
T4 sequence (whole entry): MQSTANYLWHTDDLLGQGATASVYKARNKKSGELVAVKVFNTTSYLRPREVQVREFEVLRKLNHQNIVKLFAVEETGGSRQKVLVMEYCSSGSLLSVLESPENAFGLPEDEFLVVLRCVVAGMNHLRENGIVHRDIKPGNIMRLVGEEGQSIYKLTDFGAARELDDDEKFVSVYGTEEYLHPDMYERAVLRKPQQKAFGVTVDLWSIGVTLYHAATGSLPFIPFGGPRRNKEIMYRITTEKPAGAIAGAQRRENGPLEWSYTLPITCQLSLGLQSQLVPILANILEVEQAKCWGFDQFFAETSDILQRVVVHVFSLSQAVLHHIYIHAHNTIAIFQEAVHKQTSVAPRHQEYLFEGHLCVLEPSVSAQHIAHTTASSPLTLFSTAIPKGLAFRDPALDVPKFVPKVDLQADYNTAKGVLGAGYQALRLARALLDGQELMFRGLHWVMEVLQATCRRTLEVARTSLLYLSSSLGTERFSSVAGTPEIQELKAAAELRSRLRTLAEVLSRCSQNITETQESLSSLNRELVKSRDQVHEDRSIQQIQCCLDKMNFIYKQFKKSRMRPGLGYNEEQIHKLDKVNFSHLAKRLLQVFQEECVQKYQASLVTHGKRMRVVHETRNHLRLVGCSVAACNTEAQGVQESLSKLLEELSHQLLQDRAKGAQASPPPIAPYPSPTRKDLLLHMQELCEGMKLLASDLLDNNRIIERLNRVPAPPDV
Conditions: at 0.1 µM.

Experiment [11] addresses T4, Inhibitor of nuclear factor kappa-B kinase subunit epsilon (Homo sapiens). Conditions: at 1 µM.
The target in experiment [12] is T5, Serine/threonine-protein kinase Nek1 (Homo sapiens) (UniProt Q96PY6).
T5 sequence (whole entry): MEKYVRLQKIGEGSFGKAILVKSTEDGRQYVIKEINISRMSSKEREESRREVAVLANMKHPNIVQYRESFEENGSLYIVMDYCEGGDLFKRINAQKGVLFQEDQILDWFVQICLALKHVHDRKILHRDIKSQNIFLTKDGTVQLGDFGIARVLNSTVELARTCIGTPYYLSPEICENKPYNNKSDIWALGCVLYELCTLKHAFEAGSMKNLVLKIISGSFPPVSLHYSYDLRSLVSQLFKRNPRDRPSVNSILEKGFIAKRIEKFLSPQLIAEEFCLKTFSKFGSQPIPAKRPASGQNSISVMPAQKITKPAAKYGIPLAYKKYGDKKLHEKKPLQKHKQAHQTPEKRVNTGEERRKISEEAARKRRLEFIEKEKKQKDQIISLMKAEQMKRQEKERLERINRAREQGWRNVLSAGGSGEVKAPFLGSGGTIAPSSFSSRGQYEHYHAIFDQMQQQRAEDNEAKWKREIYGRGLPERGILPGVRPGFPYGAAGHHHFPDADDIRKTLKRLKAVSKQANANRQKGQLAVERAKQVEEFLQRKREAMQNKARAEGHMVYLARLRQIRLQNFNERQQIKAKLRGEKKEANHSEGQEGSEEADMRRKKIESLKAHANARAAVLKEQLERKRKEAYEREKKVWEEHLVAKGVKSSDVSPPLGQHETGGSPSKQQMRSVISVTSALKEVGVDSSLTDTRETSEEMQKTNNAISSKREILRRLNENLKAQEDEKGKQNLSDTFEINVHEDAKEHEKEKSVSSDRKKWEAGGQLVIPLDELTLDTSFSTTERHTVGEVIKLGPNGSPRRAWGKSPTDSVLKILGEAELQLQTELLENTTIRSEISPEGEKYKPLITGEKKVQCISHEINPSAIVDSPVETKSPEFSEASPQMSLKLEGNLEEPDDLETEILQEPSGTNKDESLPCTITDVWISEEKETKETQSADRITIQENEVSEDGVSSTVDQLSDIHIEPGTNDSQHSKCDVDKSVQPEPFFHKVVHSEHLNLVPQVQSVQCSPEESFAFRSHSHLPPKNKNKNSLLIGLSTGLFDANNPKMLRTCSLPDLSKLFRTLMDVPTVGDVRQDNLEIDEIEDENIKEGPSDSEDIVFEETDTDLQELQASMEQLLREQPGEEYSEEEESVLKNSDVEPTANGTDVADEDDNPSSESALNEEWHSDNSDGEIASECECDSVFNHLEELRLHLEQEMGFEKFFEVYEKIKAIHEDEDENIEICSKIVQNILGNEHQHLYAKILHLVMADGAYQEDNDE
Conditions: at 0.1 µM.

The target of experiment [13] is T5, Serine/threonine-protein kinase Nek1 (Homo sapiens). Particulars: at 1 µM.
For experiment [14], the target named is T6, Serine/threonine-protein kinase Nek2 (Homo sapiens) (UniProt P51955).
T6 sequence (whole entry): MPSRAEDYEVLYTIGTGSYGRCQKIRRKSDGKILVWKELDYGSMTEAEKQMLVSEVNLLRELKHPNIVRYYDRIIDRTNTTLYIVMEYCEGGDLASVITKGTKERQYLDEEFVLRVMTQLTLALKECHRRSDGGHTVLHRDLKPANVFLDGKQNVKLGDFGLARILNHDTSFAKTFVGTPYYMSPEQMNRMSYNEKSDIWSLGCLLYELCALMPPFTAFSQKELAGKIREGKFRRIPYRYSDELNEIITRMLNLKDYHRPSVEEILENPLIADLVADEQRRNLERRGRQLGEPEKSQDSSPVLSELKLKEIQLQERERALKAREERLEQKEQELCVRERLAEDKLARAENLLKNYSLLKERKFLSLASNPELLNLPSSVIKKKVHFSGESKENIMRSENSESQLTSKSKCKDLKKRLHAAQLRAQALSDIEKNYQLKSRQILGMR
Conditions: at 0.1 µM.

The target of experiment [15] is T6, Serine/threonine-protein kinase Nek2 (Homo sapiens). Particulars: at 1 µM.
Experiment [16] concerns the target Serine/threonine-protein kinase Nek6 (Homo sapiens) (UniProt Q9HC98). Conditions: at 0.1 µM.
The target is the same in experiment [17]. Particulars: at 1 µM.
For experiment [18], the target named is Serine/threonine-protein kinase Nek7 (Homo sapiens) (UniProt Q8TDX7). Particulars: at 0.1 µM.
Chain of Serine/threonine-protein kinase Nek7 (Homo sapiens) (Q8TDX7 whole entry, looked up): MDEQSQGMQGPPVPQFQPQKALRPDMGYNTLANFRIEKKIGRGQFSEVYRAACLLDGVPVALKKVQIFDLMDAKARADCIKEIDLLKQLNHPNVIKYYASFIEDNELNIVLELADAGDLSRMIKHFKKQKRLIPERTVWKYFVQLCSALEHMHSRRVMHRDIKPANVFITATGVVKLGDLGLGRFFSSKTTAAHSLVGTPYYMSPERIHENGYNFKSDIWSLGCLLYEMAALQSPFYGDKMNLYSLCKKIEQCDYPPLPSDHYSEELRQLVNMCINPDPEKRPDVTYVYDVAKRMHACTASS
Experiment [19] has the same target. Conditions: at 1 µM.
Experiment [20] has as its target T7, Serine/threonine-protein kinase Nek9 (Homo sapiens) (UniProt Q8TD19).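 Note: reported value is the mean percent inhibition of NEK9.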
T7 sequence (whole entry): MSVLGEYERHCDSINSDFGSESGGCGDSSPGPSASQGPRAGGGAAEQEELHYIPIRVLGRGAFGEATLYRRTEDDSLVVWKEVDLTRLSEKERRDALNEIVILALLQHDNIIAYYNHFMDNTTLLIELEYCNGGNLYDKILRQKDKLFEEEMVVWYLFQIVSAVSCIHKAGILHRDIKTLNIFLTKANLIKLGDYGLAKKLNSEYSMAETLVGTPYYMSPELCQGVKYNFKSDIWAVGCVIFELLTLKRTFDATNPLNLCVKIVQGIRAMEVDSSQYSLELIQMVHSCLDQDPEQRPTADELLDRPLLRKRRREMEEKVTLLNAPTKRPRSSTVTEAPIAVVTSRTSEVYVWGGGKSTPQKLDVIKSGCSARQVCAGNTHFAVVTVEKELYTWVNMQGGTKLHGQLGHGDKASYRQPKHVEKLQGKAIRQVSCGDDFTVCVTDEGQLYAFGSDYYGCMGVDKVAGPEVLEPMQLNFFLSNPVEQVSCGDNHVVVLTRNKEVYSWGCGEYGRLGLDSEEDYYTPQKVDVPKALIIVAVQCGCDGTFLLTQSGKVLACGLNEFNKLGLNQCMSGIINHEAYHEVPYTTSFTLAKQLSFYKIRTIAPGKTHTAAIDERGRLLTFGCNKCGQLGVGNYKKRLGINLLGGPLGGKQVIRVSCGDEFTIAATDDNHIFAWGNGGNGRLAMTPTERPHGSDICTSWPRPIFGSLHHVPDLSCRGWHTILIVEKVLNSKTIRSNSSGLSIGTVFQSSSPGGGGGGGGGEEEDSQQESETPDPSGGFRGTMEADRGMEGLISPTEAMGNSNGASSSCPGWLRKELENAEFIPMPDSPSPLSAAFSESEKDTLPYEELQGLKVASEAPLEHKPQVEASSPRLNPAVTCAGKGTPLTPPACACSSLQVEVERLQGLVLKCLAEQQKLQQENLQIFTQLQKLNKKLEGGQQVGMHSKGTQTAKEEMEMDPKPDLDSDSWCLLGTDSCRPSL
Particulars: at 0.1 µM.

Chain of Serine/threonine-protein kinase Nek6 (Homo sapiens) (Q9HC98 whole entry): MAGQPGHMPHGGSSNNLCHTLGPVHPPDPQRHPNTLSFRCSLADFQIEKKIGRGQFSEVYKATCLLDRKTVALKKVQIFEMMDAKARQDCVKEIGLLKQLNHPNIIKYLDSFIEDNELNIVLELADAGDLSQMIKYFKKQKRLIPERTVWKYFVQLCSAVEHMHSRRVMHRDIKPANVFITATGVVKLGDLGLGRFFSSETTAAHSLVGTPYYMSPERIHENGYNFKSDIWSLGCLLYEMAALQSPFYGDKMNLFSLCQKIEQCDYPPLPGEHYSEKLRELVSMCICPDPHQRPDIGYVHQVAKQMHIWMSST
Chain of Sphingosine kinase 1 (Homo sapiens) (Q9NYA1 whole entry): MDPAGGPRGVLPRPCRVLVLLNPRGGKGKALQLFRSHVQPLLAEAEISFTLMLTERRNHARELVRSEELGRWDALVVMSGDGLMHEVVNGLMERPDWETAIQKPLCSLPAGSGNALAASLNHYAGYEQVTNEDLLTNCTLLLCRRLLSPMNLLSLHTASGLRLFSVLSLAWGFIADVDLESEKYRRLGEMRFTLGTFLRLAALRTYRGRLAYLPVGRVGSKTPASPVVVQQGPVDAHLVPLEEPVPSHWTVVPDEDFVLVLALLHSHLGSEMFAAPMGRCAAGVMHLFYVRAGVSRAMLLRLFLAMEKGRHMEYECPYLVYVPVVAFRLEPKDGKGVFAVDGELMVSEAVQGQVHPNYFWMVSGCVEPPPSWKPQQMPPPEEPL

As a reminder, the inhibition is the relative decrease from the control value, in per cent. As to `CCCNc1cccc(-n2ncc3c(N/N=C/c4ccncc4)ncnc32)c1`, the inhibition in [1] was -3.91%; in experiment [2], -0.44%; in experiment [3], 1.31%; in experiment [4], 1.7%; in experiment [5], 14.1%; in experiment [6], 5.25%. The inhibition in experiment [7] is 0.68%; in experiment [8] it was 0.62%; in experiment [9], 3.19%; in experiment [10], 5.27%; in [11], 13.4%; in experiment [12], 0.28%. For the same molecule, the inhibition in experiment [13] was 7.87%; in [14] it was -1.07%; in experiment [15], 0.85%; in experiment [16], 4.08%; in experiment [17] it was 2.63%; in experiment [18], -1.02%. Moreover, the inhibition is -0.91% in [19] and 1.01% in experiment [20].

The record behind these values is ChEMBL document CHEMBL1961873, “Compounds: GSK PKIS; Assays: Nanosyn kinase panel” (2012).
